# Paper PMC5540273 (PLoS ONE, 2017)
# Key:
# Conditions in all cases: concentration: 1 μM, replicates: in singlicate; n = 1
# [1] = system: INSRR
# [2] = system: INSR
# [3] = system: IRAK1
# [4] = system: IRAK3
# [5] = system: IRAK4
# [6] = system: ITK
# [7] = system: JAK1(JH1domain-catalytic)
# [8] = system: JAK1(JH2domain-pseudokinase)
# [9] = system: JAK2(JH1domain-catalytic)
# [10] = system: JAK3(JH1domain-catalytic)
# [11] = system: T1, JNK1
# T1 construct: gene MAPK8
# [12] = system: T2, JNK2
# T2 construct: gene MAPK9
# [13] = system: T3, JNK3
# T3 construct: gene MAPK10
# [14] = system: KIT-autoinhibited
# [15] = system: KIT
# [16] = system: LATS1
# [17] = system: LATS2
# [18] = system: LCK
# [19] = system: LIMK1
# [20] = system: LIMK2
# 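Note: KINOMEscan kinase panel screen.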
SMILES,%Inh [1] [%],%Inh [2] [%],%Inh [3] [%],%Inh [4] [%],%Inh [5] [%],%Inh [6] [%],%Inh [7] [%],%Inh [8] [%],%Inh [9] [%],%Inh [10] [%],%Inh [11] [%],%Inh [12] [%],%Inh [13] [%],%Inh [14] [%],%Inh [15] [%],%Inh [16] [%],%Inh [17] [%],%Inh [18] [%],%Inh [19] [%],%Inh [20] [%]
COc1ccc(Nc2nccc(N3CCC(NC(=O)Nc4ccc5c(c4)OCO5)C3)n2)cc1 (centres unmarked) [GSK1379745],0,0,11,11,6,6,0,0,19,0,18,20,20,0,48,0,0,24,0,26
Nc1nccc2scc(-c3ccc4c(c3)CCN4C(=O)Cc3cc(F)ccc3F)c12 [GSK2587663],0,0,17,10,7,18,14,0,0,0,22,26,8,0,64,0,8,22,4,13
Nc1nc(-c2ccc3c(N)n[nH]c3c2)cc(N2CCCCC2)n1 [GSK2228768],0,1,0,0,9,18,0,0,0,0,5,11,0,0,5,0,0,3,0,0
c1ccc(-c2ccc3c(-c4ccnc(Nc5ccc6c(c5)OCCO6)n4)cnn3n2)cc1 [GW818941],11,3,8,42,6,9,14,0,11,0,28,4,8,0,10,11,0,22,27,0
Cn1cc(-c2ccc3c(c2)CCN3C(=O)Cc2cccc(C(F)(F)F)c2)c2c(N)ncnc21 [GSK2606414],3,1,0,15,10,12,7,0,34,0,1,0,0,0,87,0,0,20,0,9
O=C(CCO)NCCn1ccc2ncnc(Nc3ccc(Oc4cccc(C(F)(F)F)c4)c(Cl)c3)c21,0,0,0,0,0,0,0,36,0,0,8,0,1,0,0,5,2,26,0,0
Cl.c1ccc(Cn2ncc3cc(Nc4ncnc5ccccc45)ccc32)cc1 [GW273749],0,3,0,0,9,0,8,0,11,0,5,5,0,0,4,0,0,15,0,75
CN1c2ccc(-c3ccc(C(=O)NCCO)cc3)cc2-c2[nH]ncc2S1(=O)=O,0,0,14,44,0,12,5,35,13,97.2,14,1,0,17,17,0,11,28,17,7
CCc1nc(-c2cccc(C)c2)c(-c2ccnc(NC(=O)c3ccccc3)c2)s1,0,29,14,1,6,16,22,3,19,8,53,79,93.3,6,21,30,100,0,0,0
COc1ccc(Nc2nccc(N3CCC(NC(=O)c4cccc(NC(C)=O)c4)C3)n2)cc1 (centres unmarked) [GSK1379732],0,0,24,0,0,0,15,0,22,0,16,23,26,0,7,0,9,9,0,0
